Bioassay records: PubChem, National Center for Advancing Translational Sciences (NCATS)
Only some compounds are listed: those with a hit (about 3% of all), similar ones and a draw of the others.
GCN5L2 inh = blocks human GCN5L2 histone acetyltransferase; GCN5L2 HAT assay, ThioGlo1 CoA-SH fluorescence; Potency, µM (highest dose often 58.9 µM), for inactives: at the top dose activity change, negative = inhibition, usual class: inhibitors; 390,000 tested, 0.21% active; AID 504327; also: % is scaled to controls: 0 for no effect and ±100 for the full control effect
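Preincubate 20nM GCN5L2 with compound 15 min, RT → add 50uM ThioGlo1 + 75uM H3(1-25) + 70uM acetyl-CoA → read fluorescence 0 and 20 min. Primary qHTS; fluorescent artifacts likely.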
VDR inh = vitamin D3 receptor (human) inhibition; P11473; VDR-SRC2-3 peptide fluorescence polarization, 2 h; Potency, µM, for the others: max response, negative = inhibition, most hits filed as inhibitors; 400,000 tested, 0.93% active; also: % is scaled to controls: 0 for no effect and ±100 for the full control effect
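Inhibition of the VDR/SRC2-3 peptide interaction is quantified by fluorescence polarization. Compounds (23 nl, pintool) incubate with the reagents for 2 hours at ambient room temperature.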
PLK1 PBD inh = PLK1 (human) polo-box domain binding inhibition | P53350 | Plk1 PBD binding of FITC phosphopeptide, fluorescence polarization | Potency, µM, inactives show max response, negative = inhibition, most hits filed as inhibitors | 360,000 tested, 2.8% active | AID 720504; also: series mostly up to about 57 µM; % is scaled to controls: 0 for no effect and ±100 for the full control effect; nearly all actives have a fitted effect of over 65% in size
Target sequence (P53350 whole entry, looked up, the tested form may be a part): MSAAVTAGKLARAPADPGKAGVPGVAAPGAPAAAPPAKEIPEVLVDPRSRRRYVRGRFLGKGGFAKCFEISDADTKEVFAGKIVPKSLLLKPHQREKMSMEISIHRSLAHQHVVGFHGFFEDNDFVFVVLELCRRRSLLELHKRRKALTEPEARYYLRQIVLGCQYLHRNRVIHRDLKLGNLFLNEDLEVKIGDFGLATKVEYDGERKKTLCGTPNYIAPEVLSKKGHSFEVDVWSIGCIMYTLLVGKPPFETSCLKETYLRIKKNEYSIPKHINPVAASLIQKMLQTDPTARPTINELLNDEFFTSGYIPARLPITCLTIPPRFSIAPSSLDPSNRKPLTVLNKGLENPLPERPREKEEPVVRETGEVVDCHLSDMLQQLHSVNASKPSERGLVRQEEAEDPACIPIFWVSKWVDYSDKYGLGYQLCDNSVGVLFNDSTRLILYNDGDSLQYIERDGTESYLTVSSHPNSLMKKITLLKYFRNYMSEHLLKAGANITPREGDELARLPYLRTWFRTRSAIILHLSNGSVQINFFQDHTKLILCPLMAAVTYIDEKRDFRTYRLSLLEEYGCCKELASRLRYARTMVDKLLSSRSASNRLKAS
TSG101-PTAP inh = blocks PTAP/TSG101 interaction to inhibit HIV-1 budding; Potency, µM (highest dose often 115 µM), for the others: top-dose activity change, negative = inhibition, hits mostly inhibitors; Fluorescence polarization, FITC-PTAP peptide / Tsg101 binding; Q99816; 340,000 tested, under 10 active; active = well fitted inhibition curve with a large enough effect in the main read-out, with a control signal flat, not every such curve was filed as active; inconclusive = small, poorly fitted or top-dose-only effect, or effect the other way, or a change in a side signal; inactive = no such curve, though single readings can be large or run the other way; also: % of control where 0% means no effect
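Fluorescence anisotropy tracks displacement of a FITC-tagged PTAP peptide (50 nM) from the Tsg101 binding domain (10 uM), following a 20 min room-temperature incubation at pH 7.5.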
USP1-UAF1 inh = inhibitors of human USP1/UAF1 deubiquitinase; recombinant USP1/UAF1, Ub-Rhodamine cleavage fluorescence; Potency, µM (highest dose often 57.1 µM), for the others: at the highest dose activity change, negative = inhibition, usual class: inhibitors; 390,000 tested, 0.23% active; also: % is scaled to controls: 0 for no effect and ±100 for the full control effect; nearly all actives have a fitted effect of over 60% in size
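1 nM enzyme complex + cpd, 15 min RT; start with Ub-Rho 150nM final; kinetic fluorescence ex 480/em 540, 6 reads q60 s. Buffer 50mM HEPES pH 7.8, 0.5mM EDTA, 0.1 mg/ml BSA, 1mM TCEP, 0.01% Tween-20.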
* = called active by the depositor; ? = inconclusive; nt = no result shown; ! = not confirmed by another sample; [ ] = remark or other dose. Unless noted, calls follow the shape of the dose curve; as a rule, active = well fitted curve in the direction sought with a large enough effect; inconclusive = small, poorly fitted or top-dose-only effect, or another doubt; inactive = no such curve, though single readings can be large; an effect the other way counts as inactive or inconclusive. Potency is read from the fitted curve at half-maximal effect.

SMILES	GCN5L2 inh	VDR inh	PLK1 PBD inh	TSG101-PTAP inh	USP1-UAF1 inh
COc1ccc(-c2csc(NC(=O)CSc3n[nH]c(N)n3)n2)cc1	-3%	-16%	27µM*	0%	-3%
COc1ccc(CCNS(=O)(=O)c2cccc(C(=O)O)c2)cc1OC	-7%	-23%	3.4µM*	0%	-21%
CC(Oc1cc2oc(=O)c3c(c2cc1Cl)CCCC3)C(=O)NCCN1CCOCC1 (stereo unspecified)	-4%	?	24µM*	-6%	-23%
Cn1cccc1/C=C1\CCC/C(=C\c2cccn2C)C1=O	-6%	-18%	22%	?	22µM*
N#Cc1sc(=O)[nH]c1Cl	nt	79µM*	?	-16%	-28%
CCOc1ccc(Br)cc1C1=NN(C(C)=O)C(c2ccc([N+](=O)[O-])s2)O1 (stereo unspecified)	-1%	9%	-13%	-2%	22µM*
CCC(CC)c1nnc(NC(=O)CS(=O)(=O)c2ccc(C)cc2)s1	-5%	45µM*	12µM*	-2%	-19%
N#Cc1c(N)n(-c2ccccc2)c(=O)c2cc([N+](=O)[O-])ccc12	-8%	45µM*	-15%	0%	5%
CCOC(=O)/C(C#N)=C/c1cc2cc(C)c(C)cc2nc1Cl	12%	-15%	-7%	-4%	-27%
COC(=O)C1C(=O)C2=C(CC1C)NC(=O)CC2c1cccc(C)c1 (stereo unspecified)	-8%	-23%	27µM*	-3%	-18%
CCOc1ccc(C(CC(=O)Nc2cc(C)c(Cl)cc2OC)N2Cc3ccccc3C2=O)cc1OC (stereo unspecified)	-3%	4%	nt	nt	-17%
COC(=O)c1ccc2c(=O)n(CCCCCC(=O)N3CCN(c4cc(C)ccc4C)CC3)c(=O)[nH]c2c1	-11%	14%	nt	nt	1%
CCCC(=O)N1CCCC1(C)C(=O)NCCc1ccccn1 (stereo unspecified)	nt	nt	-2%	nt	nt
Cc1ccc(-n2c3nc(=O)[nH]c(=O)c-3cc3cc([N+](=O)[O-])ccc32)cc1C	-11%	?	8.4µM*	-4%	?
Fc1ccccc1C1CC(c2ccco2)=Nc2ccccc2S1 (stereo unspecified)	-11%	79µM*	-13%	-3%	-20%
CC1(N2CCOCC2)CC2(O)C(=[N+]1[O-])CCc1c2no[n+]1[O-] (stereo unspecified)	-6%	-4%	6µM*	-5%	?
O=c1c2c([N+](=O)[O-])cc([N+](=O)[O-])cc2nc2ccccn12	-10%	-16%	-4%	2%	-23%
O=[N+]([O-])c1ccc(CSc2ccccn2)cc1	-1%	-6%	-10%	-1%	0%
CCOC(=O)Cn1cnc2c(cnn2-c2ccc(C)c(C)c2)c1=O	3%	15%	nt	nt	-20%
CCCc1cc(=O)oc2c3c(c(Cl)cc12)OCN(CCCO)C3	13µM*	nt	nt	nt	nt
C[C@@]12C=Cc3occc3C1CC[C@@]13C[C@@H](CCC12)[C@@](O)(CO)C3 (stereo partly specified)	15%	40µM*	nt	nt	nt
O=C(O)C1Nc2c(C(F)(F)F)ccc(Cl)c2C2C=CCC12 (stereo unspecified)	2%	?	27µM*	-13%	-20%
COc1ccc(-c2csc(NC(C)=O)n2)cc1OC	-3%	?	27µM*	-6%	-12%
O=C(Nc1c(C(=O)Nc2cccc(F)c2)oc2ccccc12)c1cc2ccccc2o1	-15%	-2%	nt	nt	-23%
CCOc1ccc(Cl)cc1-c1cc(C(=O)Nc2cc(OC)c(OC)c(OC)c2)[nH]n1	nt	nt	6%	nt	nt
SMILES	GCN5L2 inh	VDR inh	PLK1 PBD inh	TSG101-PTAP inh	USP1-UAF1 inh
Cc1ccc(-c2cc(-c3ccccc3)c3c(N)c(S(C)(=O)=O)sc3n2)cc1	?	-7%	-8%	-4%	-21%
COc1ccc(C2NS(=O)(=O)N=C2N)cc1 (stereo unspecified)	-6%	-13%	19µM*	-3%	0%
COc1ccc(NC(=S)Nc2cc(C)[nH]n2)cc1Cl	0%	-8%	17µM*	2%	-14%
CC(C)CC1=NN(C(=O)c2ccncc2)C(O)(C(F)(F)F)C1 (stereo unspecified)	2%	?	24µM*	0%	-17%
Cn1c(NCCN(CCO)CCCc2ccc([N+](=O)[O-])cc2)cc(=O)n(C)c1=O	-20%	50µM*!	-4%	4%	-13%
CN(C)C(=O)CCSC(SCCC(=O)O)c1cccc(/C=C/c2ccc3ccc(Cl)cc3n2)c1 (stereo unspecified)	?	35µM*	nt	nt	nt
O=C(NNC(=O)c1ccc(Br)o1)c1ccc(NC(=O)c2ccccc2)cc1	-6%	13%	-2%	0%	-20%
Cc1cc(=O)oc2c(CN3CCCC3)c(O)ccc12	-28%	25%	3%	0%	-18%
CN(C)c1cccc(C(=O)NCc2ccc3c(c2)OCO3)c1	-3%	-8%	-17%	-5%	-11%
CCOC(=O)CSc1c(-c2cccs2)[nH]c2ccccc12	-13%	?	-19%	0%	?
Cc1ccc(OCC(=O)N(Cc2ccc(C)o2)C2CCS(=O)(=O)C2)cc1 (stereo unspecified)	1%	?	27µM*	-3%	-10%
C=CCN(CC=C)C(=S)NC(=O)/C=C/c1ccc(C)cc1	-2%	0%	7%	-3%	-16%
CN(C(=O)c1oc(=O)c2ccccc2c1-c1ccccc1)c1cccc(Cl)c1	-15%	-2%	nt	nt	-14%
COc1ccc(NC(=O)CCN2CCOCC2)c(OC)c1	-3%	-13%	-4%	1%	-10%
COc1ccc(OC)c(C2C(C(=O)c3ccc(C)o3)=C(O)C(=O)N2c2cc(C)on2)c1 (stereo unspecified)	-12%	?	24µM*	-5%	-13%
CCn1c(N)c(C(=O)NCc2cccnc2)sc1=S	-10%	-5%	-27%	0%	-17%
CCOC(=O)c1c(C)n(C)c2cc(-c3ccc(C)cc3)c(O)cc12	3%	-17%	-11%	-3%	-5%
Cc1ccc(OCC(O)Cn2c(=N)n(CCN3CCCCC3)c3ccccc32)cc1 (stereo unspecified)	4%	12%	-10%	-3%	0%
COc1cccc([C@@H]2Oc3ccc(OC)cc3C[C@H]2OC(=O)NCc2ccco2)c1	nt	-3%	nt	nt	nt
S=c1[nH]nc(COc2ccccc2)n1/N=C/c1ccc(Br)cc1	-25%	-21%	27µM*	-2%	-26%
Cc1nc2c3ccccc3n(CCN3CCCCC3)c2s1	-2%	nt	nt	nt	nt
CCN(CC)CCNC(=O)C(Oc1ccccc1)Oc1ccccc1	-18%	1%	3%	-2%	-11%
CNc1nc(-c2ccccc2C)nc2ccccc12	-15%	45µM*	nt	nt	nt
Fc1ccccc1Oc1nc(-c2ccncc2)nc2ccccc12	-8%	-19%	9%	0%	-7%
Cc1cc(C)n(C(C)CC(=O)NCc2ccc(N(C)C)cc2)n1 (stereo unspecified)	3%	-7%	nt	nt	3%
O=c1c2ccccc2nc2sc(Nc3cccc(C(F)(F)F)c3)nn12	-5%	13%	nt	nt	2%
